Compound activity as filed in PubChem BioAssay.
Tb PFK block = qHTS Assay to Find Inhibitors of T. brucei phosphofructokinase | Potency, µM (titrated, usually from 57.5 µM), hits mostly inhibitors | T. brucei PFK, ADP-Glo luminescence | 0.17% of 330,000 active; also: nearly all actives have a fitted effect of over 60% in size
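1.25 nM PFK with 0.5 mM F6P and 0.1 mM ATP in 0.1 M TEA pH 8.0, 5 mM MgCl2, incubated 45 min at room temperature; ADP measured by ADP-Glo luminescence; compounds titrated up to 57 uM.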
TDP1 block = qHTS Assay for Inhibitors of Tyrosyl-DNA Phosphodiesterase (TDP1); recombinant TDP1, AlphaScreen DNA substrate cleavage; Potency, µM (top dose mostly 130 µM), hits mostly inhibitors; 0.28% of 350,000 active; AID 485290, 2010; also: nearly all actives have a fitted effect of over 40% in size
Target sequence (Q9NUW8 whole entry, looked up): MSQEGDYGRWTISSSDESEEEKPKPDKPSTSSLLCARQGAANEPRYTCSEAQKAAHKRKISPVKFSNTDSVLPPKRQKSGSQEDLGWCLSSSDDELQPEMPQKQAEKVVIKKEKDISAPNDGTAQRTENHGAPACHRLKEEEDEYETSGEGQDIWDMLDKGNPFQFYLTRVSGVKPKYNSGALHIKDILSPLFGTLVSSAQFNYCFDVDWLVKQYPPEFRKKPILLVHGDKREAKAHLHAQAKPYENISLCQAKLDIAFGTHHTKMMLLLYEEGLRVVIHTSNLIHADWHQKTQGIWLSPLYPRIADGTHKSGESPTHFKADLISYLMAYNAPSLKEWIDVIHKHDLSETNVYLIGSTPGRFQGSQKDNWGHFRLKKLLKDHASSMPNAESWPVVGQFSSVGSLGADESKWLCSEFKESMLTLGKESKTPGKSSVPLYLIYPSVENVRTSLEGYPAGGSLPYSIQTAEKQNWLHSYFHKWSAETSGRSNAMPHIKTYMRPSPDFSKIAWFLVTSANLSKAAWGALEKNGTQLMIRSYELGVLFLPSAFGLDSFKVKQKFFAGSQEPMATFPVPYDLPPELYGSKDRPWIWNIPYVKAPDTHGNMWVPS
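Recombinant human Tdp1 (E. coli-expressed, 1 nM final) preincubated with compounds 15 min at room temperature, then 5'-biotin/3'-phosphotyrosine-FITC DNA substrate (15 nM final) added for 5 min. AlphaScreen beads (10 ug/ml final) added 10 min; cleavage lowers signal.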
ASM inhibitor = Inhibitors of Secretory Acid Sphingomyelinase (S-ASM): qHTS | Potency, µM (titrated, usually from 57.5 µM), most hits filed as inhibitors | 0.006% of 340,000 active | Sphingomyelin phosphodiesterase (Homo sapiens), P17405 | placental ASM, HMU-PC fluorogenic substrate, 60 min | AID 504937, 2011
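Fluorogenic HMU-PC substrate (9 uM final) is turned over by placental ASM in 60 min at 37 C after a 10 min compound preincubation. Reaction ended by alkaline stop (pH 10), with fluorescence read at 386/447 nm.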
VDR inhibitor = Inhibitors of the vitamin D receptor (VDR): qHTS; VDR-SRC2-3 peptide fluorescence polarization, 2 h; Potency, µM, most hits filed as inhibitors; 0.93% of 400,000 active
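FP read-out; VDR + SRC2-3 coactivator peptide; 23 nl compound by pintool; 2 h RT incubation; reagents held at 4 deg C, protected from light.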
Pin1 inh = qHTS Assay to Find Inhibitors of Pin1; Pin1 FP peptide displacement, HiFluor488, 10 min; Potency, µM (highest dose often 115 µM), usual class: inhibitors; 0.009% of 390,000 active; active = well fitted inhibition curve with a large enough effect in the polarisation, with a control signal flat, not every such curve was filed as active; inconclusive = small, poorly fitted or top-dose-only effect, or effect the other way, or a change in a side signal; inactive = no such curve, though single readings can be large or run the other way; the % refers to the polarisation
PLK1 PBD block = qHTS for Inhibitors of PLK1-PDB (polo-like kinase 1 - polo-box domain): Primary Screen; 2.8% of 360,000 active; Serine/threonine-protein kinase PLK1 (Homo sapiens), P53350; Plk1 PBD binding of FITC phosphopeptide, fluorescence polarization; Potency, µM, most hits filed as inhibitors; also: series mostly up to about 57 µM; nearly all actives have a fitted effect of over 65% in size
Numbers stand for hits; . = inactive; ? = inconclusive; / = not tested or not shown; [ ] = dose if it differs, or a comment. The list is not random: actives were taken first. Their share in the collection is about 3.1%. Unless noted, calls follow the shape of the dose curve; as a rule, active = well fitted curve in the direction sought with a large enough effect; inconclusive = small, poorly fitted or top-dose-only effect, or another doubt; inactive = no such curve, though single readings can be large; an effect the other way counts as inactive or inconclusive.

SMILES	Tb PFK block	TDP1 block	ASM inhibitor	VDR inhibitor	Pin1 inh	PLK1 PBD block
O=S1(=O)N=C(Oc2ccccc2C(F)(F)F)c2ccccc21	/	.	/	/	.	/
COC(=O)C1=C(O)/C(=C\c2ccc(OCC(=O)Nc3ccccc3OC)cc2)N=C1C	.	.	.	?	?	21µM
O=C(O)C(=Cc1ccncc1)c1cccc2ccccc12	/	/	/	/	/	.
C[C@H](O)[C@H](O)[C@H]1CNc2nc(N)[nH]c(=O)c2N1	.	/	.	79µM	?	27µM
Cc1cccc(N2C(=O)c3cccc4c(N(C)CCO)ccc(c34)C2=O)c1	.	.	.	.	?	11µM
CC(C)C/C=C1\CCc2c([nH]c3ccccc23)C1=O	.	.	.	.	.	.
CC(C)(C)C(=O)Nc1cccc(C(=O)c2cccc(NC(=O)C(C)(C)C)c2)c1	.	.	.	.	.	24µM
O=S(=O)(O)c1cccc2c(N=Nc3ccc(O)c4ncccc34)cccc12	?	/	.	.	/	21µM
CCOC(=O)c1c(C)sc(-c2c(-c3ccc4c(c3)OCCO4)[nH]c3c2c(=O)[nH]c(=O)n3C)c1O	/	.	/	.	?	/
CC(C)Cc1ccc(-c2cc(=O)[nH][nH]2)cc1	.	.	.	.	.	17µM
S=c1nc(C2CCCCC2)[nH]c2ccccc12	.	.	.	.	.	.
COc1c2c(c(C(=O)/C=C/C(C)=C/c3ccccc3)c3c1OCO3)CCN(C)C2	/	.	/	45µM	/	/
CN(C)c1cccc(N2CCN(c3nn4c(=O)c5ccccc5nc4s3)CC2)c1	/	/	/	/	.	/
CCOC(=O)c1cc(-c2ccc(OC)cc2)n(CCC(=O)NC2CCC(C)CC2)c1C (stereo unspecified)	/	.	/	.	.	/
Cc1cccc(C)c1NC(=O)Cn1nnc(C(=O)NCc2ccc(F)cc2)c1N	/	.	/	.	.	/
COc1ccc2[nH]c3c(=O)n(CCCC(=O)NC4CCCCC4C)c(=S)[nH]c3c2c1 (stereo unspecified)	.	.	.	.	.	30µM
CN(C)C(=O)CSc1nc2cc(S(=O)(=O)N3CCOCC3)ccc2o1	.	.	.	?	.	21µM
CCc1ccc(S(=O)(=O)/N=C2\C=C(Nc3cccc(C(=O)O)c3)C(=O)c3ccccc32)cc1	.	/	.	.	?	38µM
COc1ccccc1NC(=S)Nc1cccc2cnccc12	.	.	/	?	.	30µM
CCCCCC(=O)N/N=C/c1ccc([N+](=O)[O-])o1	.	.	.	.	.	.
O=C(O)CSc1c2c(nc3cc(C(=O)Nc4ccc(F)c(Cl)c4)ccc13)CCCC2	.	56.2µM	.	?	?	.
NS(=O)(=O)c1cccc(NC(=O)CCSc2ccc(Cl)cc2)c1	.	.	.	?	.	12µM
CCOC(=O)CNC(=O)O[C@@H]1Cc2cc(OC)ccc2O[C@H]1c1cccc(OC)c1	/	.	/	.	/	/
O=C(Cc1ccccc1)NCC(=O)Nc1cc(Cl)ccc1Cl	.	.	.	?	.	26.7µM
CN(C)S(=O)(=O)c1cccc(NC(=S)Nc2ccc3cn[nH]c3c2)c1	.	.	.	.	.	21µM
COC(=O)c1ccc(Cc2ccc(C(=O)OC)o2)o1	.	.	.	.	.	.
Cc1ccc(NC(=O)CN(C)C(=O)c2cccc(Br)c2)cc1	.	/	.	.	.	30µM
O=S(=O)(c1cccc(F)c1)N1CCC(Oc2ccc(-n3cnnn3)cc2)CC1	/	.	/	.	.	/
